The record followed here is PubChem BioAssay (Tox21).

Records with an inconclusive call do not appear. Unmarked numbers belong to inactive results. Active and inactive are the calls of the source. The call rests on the fitted dose curve.
On the % scale 0 is the no-effect control and ±100 the full control effect.

A short description of one experiment: qHTS assay for small molecules that induce genotoxicity in human embryonic kidney cells expressing luciferase-tagged ATAD5 - cell viability (AID 651634). Further: nearly all actives have a fitted effect of over 25% in size. The following applies: HEK293T ATAD5-luc cells viability, CellTiter-Fluor, 15.5 h; series mostly up to 83.3 µM; activity, negative = cytotoxicity: at the top concentration. Summed up: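 Cytotoxicity counterscreen in HEK293T cells bearing an ATAD5-luciferase reporter: live-cell protease activity measured by CellTiter-Fluor fluorescence after 15.5 hr compound exposure.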
(qHTS replaces the single test concentration by a dilution series.)
Take `COc1nc(C)nc(NC(=O)NS(=O)(=O)c2ccccc2OCCCl)n1`: the “activity, negative = cytotoxicity” value is -4.64%.

As for `CCCCNC(=S)NCCCC`, the “activity, negative = cytotoxicity” value is 13.8%.

Take `CC(C)(C)c1cccc(O)c1`: the “activity, negative = cytotoxicity” value was 7.44%.

Regarding `O=C1CCC(C2CCCCC2)CC1`, the “activity, negative = cytotoxicity” value was -20.2%.

In the case of `COC(=O)c1ccc2cc(C(=O)OC)ccc2c1`, the “activity, negative = cytotoxicity” value is 23.5% [at 39.1 µM].

Turning to `CCCc1c2oc(C(=O)O)cc(=O)c2cc2c(=O)cc(C(=O)O)n(CC)c12`, the “activity, negative = cytotoxicity” value is -6.67%.

Turning to `CC(CNC1CCCCC1)OC(=O)c1ccccc1` (configuration not stated), the “activity, negative = cytotoxicity” value is 18.4% [at 39.1 µM].

For the compound `CC(C)OC(C)C`, the “activity, negative = cytotoxicity” value was 8.93% [at 95.3 µM].

For `OCCN(CCO)c1ccccc1`, the “activity, negative = cytotoxicity” value is 1.93%.

Consider `O=C(C(Cl)Cl)N1CCOC12CCCCC2`, for which the “activity, negative = cytotoxicity” value was 11.7%.

Take `CCCCCCCCCC#N`: the “activity, negative = cytotoxicity” value is 15.7%.

In the case of `CCOC(=O)C(Br)c1ccccc1` (configuration not stated), the “activity, negative = cytotoxicity” value is 8.54%.

Regarding `C[C@@H](N)C(=O)O`, the “activity, negative = cytotoxicity” value was 9.37%.

As to `O=C1N(c2ccccc2)c2ccccc2C1(Cc1ccncc1)Cc1ccncc1`, the “activity, negative = cytotoxicity” value is 24.2%.

For the compound `Cc1ccsc1C(=CCCN1CCC[C@@H](C(=O)O)C1)c1sccc1C`, the “activity, negative = cytotoxicity” value was 8.09%.

For `C=CCc1cc(OC)c(O)c(C(=O)NCCO)c1`, the “activity, negative = cytotoxicity” value is 13.4%.

In the case of `CCc1cc(Cl)c(OC)c(C(=O)NC[C@@H]2CCCN2CC)c1O`, the Potency result is “inactive”.

For `CCCCOc1cc(C(=O)NCCN(CC)CC)c2ccccc2n1`, the “activity, negative = cytotoxicity” value is 16.6% [at 39.1 µM].

`CCC(=O)O[C@]1(C(=O)SCF)[C@H](C)C[C@H]2[C@@H]3C[C@H](F)C4=CC(=O)C=C[C@]4(C)[C@@]3(F)[C@@H](O)C[C@@]21C`: the “activity, negative = cytotoxicity” value is 11.7% [at 39.1 µM].

In the case of `NNS(=O)(=O)c1ccc(Oc2ccc(S(=O)(=O)NN)cc2)cc1`, the “activity, negative = cytotoxicity” value was 11.3%.

Take `CN(CC1(C)CCCO1)S(=O)(=O)c1ccc(Cl)c(S(N)(=O)=O)c1` (configuration not stated): the “activity, negative = cytotoxicity” value is 13.7%.

On to `CCCCCOc1ccc(C2SC(=O)NC2=O)cc1OCC` (configuration not stated), for which the “activity, negative = cytotoxicity” value was 13.3%.

For the compound `CCCCNCCCC`, the “activity, negative = cytotoxicity” value is 9.3%.

In the case of `CC(C)c1ccccc1`, the “activity, negative = cytotoxicity” value is 14.3% [at 95.3 µM].

As to `CC/C=C\CCOC(=O)C(C)C`, the “activity, negative = cytotoxicity” value is 12%.

Regarding `CCC1(C)NC(=O)NC1=O` (configuration not stated), the “activity, negative = cytotoxicity” value was 14.8%.

For the compound `Cc1cc(S(=O)(=O)O)c(N)cc1Cl`, the “activity, negative = cytotoxicity” value was 6.81% [at 95.3 µM].

Take `COc1cc(N)c(Cl)cc1C(=O)NC1CCN(Cc2ccccc2)CC1`: the “activity, negative = cytotoxicity” value is 11.3% [at 39.1 µM].

In the case of `CCOC(=O)C1CC(=O)C(=C(O)C2CC2)C(=O)C1` (configuration not stated), the “activity, negative = cytotoxicity” value is 10%.

Turning to `O=S(=O)(O)C(F)(F)F`, the “activity, negative = cytotoxicity” value was 7.81%.

Regarding `O=c1[nH]cnc2c1ncn2[C@@H]1O[C@H](CO)[C@@H](O)[C@H]1O`, the “activity, negative = cytotoxicity” value was 9.99%.

Take `Cc1cc(NS(=O)(=O)c2ccc(N)cc2)nc(C)n1`: the “activity, negative = cytotoxicity” value was 2.87%.

Turning to `CC(C)CCCCCCc1ccc(OCCOCCO)cc1`, the “activity, negative = cytotoxicity” value was -13.7% [at 95.3 µM].

For the compound `CC1(C)S[C@@H]2[C@H](NC(=O)C(C(=O)O)c3ccccc3)C(=O)N2[C@H]1C(=O)O` (some centres not stated), the “activity, negative = cytotoxicity” value was 5.58%.

Consider `CCCCCCCCOC(=O)CCCCCCCCC(=O)OCCCCCCCC`, for which the “activity, negative = cytotoxicity” value was 8.82%.

Turning to `O=C1C=CC(=O)O1`, the “activity, negative = cytotoxicity” value was -5.98% [at 95.3 µM].

The next experiment is described as follows: qHTS assay for small molecule disruptors of the mitochondrial membrane potential - cell viability (AID 720634).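 Further: human HepG2 liver cancer cells; nearly all actives have a fitted effect of over 20% in size.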 Particulars: HepG2 viability, ATP luminescence (CellTiter-Glo), 1 h; series mostly up to 83.2 µM; activity change, negative = cytotoxicity: at the top concentration. Summed up:
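After overnight attachment at 37 C, HepG2 cells received compound or DMSO vehicle for 1 hr. Viability is then taken from ATP-driven luminescence following a 30 min room-temperature CellTiter-Glo step.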
Take `COc1nc(C)nc(NC(=O)NS(=O)(=O)c2ccccc2OCCCl)n1`: the “activity change, negative = cytotoxicity” value is -4.17%.

As to `CCCCNC(=S)NCCCC`, the “activity change, negative = cytotoxicity” value is 11.4%.

Take `CC(C)(C)c1cccc(O)c1`: the “activity change, negative = cytotoxicity” value was 12.9%.

With `O=C1CCC(C2CCCCC2)CC1`, the “activity change, negative = cytotoxicity” value was 5.85%.

As to `COC(=O)c1ccc2cc(C(=O)OC)ccc2c1`, the “activity change, negative = cytotoxicity” value was 8.55% [at 39.1 µM].

With `CCCc1c2oc(C(=O)O)cc(=O)c2cc2c(=O)cc(C(=O)O)n(CC)c12`, the “activity change, negative = cytotoxicity” value is 0.929%.

In the case of `CC(CNC1CCCCC1)OC(=O)c1ccccc1` (configuration not stated), the “activity change, negative = cytotoxicity” value was 2.17% [at 39.1 µM].

Take `CC(C)OC(C)C`: the “activity change, negative = cytotoxicity” value was 3.98% [at 95.3 µM].

As to `OCCN(CCO)c1ccccc1`, the “activity change, negative = cytotoxicity” value is -1.08%.

As for `O=C(C(Cl)Cl)N1CCOC12CCCCC2`, the “activity change, negative = cytotoxicity” value is 8.63%.

`CCCCCCCCCC#N`: the “activity change, negative = cytotoxicity” value was 4.8%.

Consider `CCOC(=O)C(Br)c1ccccc1` (configuration not stated), for which the “activity change, negative = cytotoxicity” value was 7.69%.

For `C[C@@H](N)C(=O)O`, the “activity change, negative = cytotoxicity” value is 10.3%.

Take `O=C1N(c2ccccc2)c2ccccc2C1(Cc1ccncc1)Cc1ccncc1`: the “activity change, negative = cytotoxicity” value is 4.69%.

Consider `Cc1ccsc1C(=CCCN1CCC[C@@H](C(=O)O)C1)c1sccc1C`, for which the “activity change, negative = cytotoxicity” value is 8.57%.

On to `C=CCc1cc(OC)c(O)c(C(=O)NCCO)c1`, for which the “activity change, negative = cytotoxicity” value is 6.62%.

With `CCc1cc(Cl)c(OC)c(C(=O)NC[C@@H]2CCCN2CC)c1O`, the Potency entry is “inactive”.

As for `CCCCOc1cc(C(=O)NCCN(CC)CC)c2ccccc2n1`, the “activity change, negative = cytotoxicity” value was -11.3% [at 39.1 µM].

With `CCC(=O)O[C@]1(C(=O)SCF)[C@H](C)C[C@H]2[C@@H]3C[C@H](F)C4=CC(=O)C=C[C@]4(C)[C@@]3(F)[C@@H](O)C[C@@]21C`, the “activity change, negative = cytotoxicity” value was -7.53% [at 39.1 µM].

Take `NNS(=O)(=O)c1ccc(Oc2ccc(S(=O)(=O)NN)cc2)cc1`: the “activity change, negative = cytotoxicity” value is -7.26%.

Take `CN(CC1(C)CCCO1)S(=O)(=O)c1ccc(Cl)c(S(N)(=O)=O)c1` (configuration not stated): the “activity change, negative = cytotoxicity” value was -1.15%.

As for `CCCCCOc1ccc(C2SC(=O)NC2=O)cc1OCC` (configuration not stated), the “activity change, negative = cytotoxicity” value was -10.3%.

As to `CCCCNCCCC`, the “activity change, negative = cytotoxicity” value is -2.04%.

In the case of `CC(C)c1ccccc1`, the “activity change, negative = cytotoxicity” value was 9.04% [at 95.3 µM].

Regarding `CC/C=C\CCOC(=O)C(C)C`, the “activity change, negative = cytotoxicity” value is 4.79%.

Consider `CCC1(C)NC(=O)NC1=O` (configuration not stated), for which the “activity change, negative = cytotoxicity” value was 24.1%.

Take `Cc1cc(S(=O)(=O)O)c(N)cc1Cl`: the “activity change, negative = cytotoxicity” value is 11.6% [at 95.3 µM].

For `COc1cc(N)c(Cl)cc1C(=O)NC1CCN(Cc2ccccc2)CC1`, the “activity change, negative = cytotoxicity” value was -4.27% [at 39.1 µM].

Take `CCOC(=O)C1CC(=O)C(=C(O)C2CC2)C(=O)C1` (configuration not stated): the “activity change, negative = cytotoxicity” value was 7.63%.

Regarding `O=S(=O)(O)C(F)(F)F`, the “activity change, negative = cytotoxicity” value was -4.82%.

With `O=c1[nH]cnc2c1ncn2[C@@H]1O[C@H](CO)[C@@H](O)[C@H]1O`, the “activity change, negative = cytotoxicity” value was 18.5%.

`Cc1cc(NS(=O)(=O)c2ccc(N)cc2)nc(C)n1`: the “activity change, negative = cytotoxicity” value is 8.69%.

As for `CC(C)CCCCCCc1ccc(OCCOCCO)cc1`, the “activity change, negative = cytotoxicity” value is 2.8% [at 95.3 µM].

As for `CC1(C)S[C@@H]2[C@H](NC(=O)C(C(=O)O)c3ccccc3)C(=O)N2[C@H]1C(=O)O` (some centres not stated), the “activity change, negative = cytotoxicity” value was -10.7%.

`CCCCCCCCOC(=O)CCCCCCCCC(=O)OCCCCCCCC`: the “activity change, negative = cytotoxicity” value is 5.2%.

With `O=C1C=CC(=O)O1`, the “activity change, negative = cytotoxicity” value is 9.65% [at 95.3 µM].
